# Tests used:
# Test in all cases: DAPPL (digital affinity profiling via proximity ligation, sequencing); 10 mM Tris-HCl pH 7.5, 50 mM NaCl, 1 mM DTT, 4% glycerol, room temperature, 30 min; GST-TFs on glutathione beads, 16-mer random dsDNA library, 0.1% formaldehyde crosslink after washing; high values mean tight binding
# Settings in all cases: protein: recombinant; tags: N-terminal GST; dsDNA, one strand shown
# FLI1 = molecular target: T1, FLI1 (Homo sapiens, UniProt Q01543 1-452)
# T1 sequence: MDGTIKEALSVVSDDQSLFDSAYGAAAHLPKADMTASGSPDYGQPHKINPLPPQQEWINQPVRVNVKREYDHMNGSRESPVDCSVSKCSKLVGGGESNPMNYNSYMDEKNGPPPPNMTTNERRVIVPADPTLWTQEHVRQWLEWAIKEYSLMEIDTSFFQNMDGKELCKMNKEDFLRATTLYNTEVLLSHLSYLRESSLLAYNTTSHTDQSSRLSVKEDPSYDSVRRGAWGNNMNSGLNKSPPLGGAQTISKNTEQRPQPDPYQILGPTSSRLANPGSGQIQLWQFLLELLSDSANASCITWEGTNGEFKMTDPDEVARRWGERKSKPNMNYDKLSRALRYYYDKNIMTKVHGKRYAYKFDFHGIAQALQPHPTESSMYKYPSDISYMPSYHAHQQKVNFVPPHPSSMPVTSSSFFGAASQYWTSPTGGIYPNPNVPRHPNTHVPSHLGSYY
# Procedure, shortened: (§1)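 Binding signal is each hexamer's read frequency for a factor divided by its frequency in the tag-only sample. The factors were GST-fused human transcription factors from yeast, captured on glutathione beads, DNA-barcoded and pooled with that sample. Pools were incubated with 200 nmole of a random double-stranded 16-mer DNA library in Tris/NaCl/DTT/glycerol buffer at room temperature for 30 min, then washed, crosslinked with 0.1% formaldehyde, proximity-ligated with BsaI/T4 ligase (1 h, 37 °C), PCR-amplified and sequenced on an Illumina NextSeq500.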
# ELK1 = molecular target: T2, ELK1 (Homo sapiens, UniProt P19419 1-428)
# T2 sequence: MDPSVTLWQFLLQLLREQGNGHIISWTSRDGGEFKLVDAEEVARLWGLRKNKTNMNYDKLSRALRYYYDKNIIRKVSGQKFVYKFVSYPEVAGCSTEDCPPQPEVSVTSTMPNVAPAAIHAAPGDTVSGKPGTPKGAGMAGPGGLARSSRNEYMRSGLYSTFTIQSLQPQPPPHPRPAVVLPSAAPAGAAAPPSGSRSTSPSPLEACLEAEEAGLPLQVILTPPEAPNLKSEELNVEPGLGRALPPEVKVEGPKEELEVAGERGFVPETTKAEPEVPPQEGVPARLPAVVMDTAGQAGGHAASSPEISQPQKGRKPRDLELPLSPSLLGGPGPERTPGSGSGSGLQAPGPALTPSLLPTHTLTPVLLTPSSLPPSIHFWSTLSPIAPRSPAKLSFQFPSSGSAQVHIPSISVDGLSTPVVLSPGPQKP
# Procedure, shortened: as §1
# GABPA = molecular target: T3, GABPA (Homo sapiens, UniProt Q06546 1-454)
# T3 sequence: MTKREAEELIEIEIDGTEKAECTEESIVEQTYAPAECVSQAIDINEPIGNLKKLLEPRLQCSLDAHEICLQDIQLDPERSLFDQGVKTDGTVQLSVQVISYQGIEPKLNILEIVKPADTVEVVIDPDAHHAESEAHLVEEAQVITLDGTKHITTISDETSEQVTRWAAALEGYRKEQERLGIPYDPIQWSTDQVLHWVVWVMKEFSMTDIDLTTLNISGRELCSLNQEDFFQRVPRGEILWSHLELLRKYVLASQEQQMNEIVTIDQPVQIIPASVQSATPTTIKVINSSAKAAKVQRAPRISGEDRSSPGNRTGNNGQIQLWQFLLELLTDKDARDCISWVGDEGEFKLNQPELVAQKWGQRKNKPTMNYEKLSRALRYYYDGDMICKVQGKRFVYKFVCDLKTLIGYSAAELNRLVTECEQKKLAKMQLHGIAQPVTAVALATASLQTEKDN
# Procedure, shortened: as §1
# ERG = molecular target: T4, ERG (Homo sapiens, UniProt P11308 1-479)
# T4 sequence: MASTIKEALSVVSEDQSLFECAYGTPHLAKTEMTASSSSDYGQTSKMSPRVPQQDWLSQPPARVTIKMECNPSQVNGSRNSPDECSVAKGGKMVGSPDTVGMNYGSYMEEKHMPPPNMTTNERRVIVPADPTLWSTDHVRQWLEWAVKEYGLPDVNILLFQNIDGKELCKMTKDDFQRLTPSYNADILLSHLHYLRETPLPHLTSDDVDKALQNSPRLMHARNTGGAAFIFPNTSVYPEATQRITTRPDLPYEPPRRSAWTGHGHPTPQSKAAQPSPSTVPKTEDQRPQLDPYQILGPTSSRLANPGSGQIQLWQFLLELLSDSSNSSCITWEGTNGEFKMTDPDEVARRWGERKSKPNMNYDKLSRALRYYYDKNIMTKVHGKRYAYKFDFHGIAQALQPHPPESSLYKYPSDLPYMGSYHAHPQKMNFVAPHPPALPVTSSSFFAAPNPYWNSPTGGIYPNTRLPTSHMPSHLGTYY
# Procedure, shortened: as §1
# ELF1 = ELF1 (Homo sapiens, UniProt P32519 1-619)
# Sequence of ELF1 (P32519 whole entry): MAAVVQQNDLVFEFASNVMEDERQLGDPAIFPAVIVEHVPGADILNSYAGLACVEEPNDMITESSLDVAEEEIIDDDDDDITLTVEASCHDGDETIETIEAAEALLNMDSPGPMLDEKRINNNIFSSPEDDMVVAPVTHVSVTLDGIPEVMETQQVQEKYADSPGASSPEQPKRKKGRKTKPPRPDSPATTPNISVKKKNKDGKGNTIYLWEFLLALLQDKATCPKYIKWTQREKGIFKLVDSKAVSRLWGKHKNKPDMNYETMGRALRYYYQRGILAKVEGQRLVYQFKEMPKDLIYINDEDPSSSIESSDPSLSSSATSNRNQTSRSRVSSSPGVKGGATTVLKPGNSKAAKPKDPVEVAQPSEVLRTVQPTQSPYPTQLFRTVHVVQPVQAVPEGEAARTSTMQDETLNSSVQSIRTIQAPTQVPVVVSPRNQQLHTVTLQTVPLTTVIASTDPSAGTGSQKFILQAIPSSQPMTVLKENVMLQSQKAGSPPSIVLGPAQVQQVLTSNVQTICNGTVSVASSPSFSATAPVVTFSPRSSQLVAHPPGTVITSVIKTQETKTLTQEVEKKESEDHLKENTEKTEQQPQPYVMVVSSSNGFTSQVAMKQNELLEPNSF
# Procedure, shortened: as §1
# EHF = molecular target: T5, EHF (Homo sapiens, UniProt Q9NZC4 1-300)
# T5 sequence: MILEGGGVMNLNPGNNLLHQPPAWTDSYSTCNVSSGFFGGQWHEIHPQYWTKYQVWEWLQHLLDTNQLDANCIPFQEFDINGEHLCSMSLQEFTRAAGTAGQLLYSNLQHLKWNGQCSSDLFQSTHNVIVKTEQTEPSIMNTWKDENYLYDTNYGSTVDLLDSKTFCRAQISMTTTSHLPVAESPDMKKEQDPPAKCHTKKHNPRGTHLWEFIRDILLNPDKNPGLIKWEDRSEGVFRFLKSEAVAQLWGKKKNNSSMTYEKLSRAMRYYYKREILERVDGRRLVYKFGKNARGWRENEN
# Procedure, shortened: as §1
# SPI1 = SPI1 (Homo sapiens, UniProt P17947 1-270)
# Procedure, shortened: as §1
# SPIB = SPIB (Homo sapiens, UniProt Q01892 1-262)
# Sequence of SPIB (Q01892 whole entry): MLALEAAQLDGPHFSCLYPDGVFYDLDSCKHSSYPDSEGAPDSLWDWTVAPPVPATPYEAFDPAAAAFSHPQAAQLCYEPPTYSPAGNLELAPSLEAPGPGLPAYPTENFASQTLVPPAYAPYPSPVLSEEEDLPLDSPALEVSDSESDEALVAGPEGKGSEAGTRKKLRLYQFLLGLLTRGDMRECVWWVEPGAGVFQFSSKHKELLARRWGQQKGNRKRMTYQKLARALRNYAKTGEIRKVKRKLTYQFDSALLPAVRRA
# Procedure, shortened: as §1
# ELK3 = molecular target: T6, ELK3 (Homo sapiens, UniProt P41970 1-407)
# T6 sequence: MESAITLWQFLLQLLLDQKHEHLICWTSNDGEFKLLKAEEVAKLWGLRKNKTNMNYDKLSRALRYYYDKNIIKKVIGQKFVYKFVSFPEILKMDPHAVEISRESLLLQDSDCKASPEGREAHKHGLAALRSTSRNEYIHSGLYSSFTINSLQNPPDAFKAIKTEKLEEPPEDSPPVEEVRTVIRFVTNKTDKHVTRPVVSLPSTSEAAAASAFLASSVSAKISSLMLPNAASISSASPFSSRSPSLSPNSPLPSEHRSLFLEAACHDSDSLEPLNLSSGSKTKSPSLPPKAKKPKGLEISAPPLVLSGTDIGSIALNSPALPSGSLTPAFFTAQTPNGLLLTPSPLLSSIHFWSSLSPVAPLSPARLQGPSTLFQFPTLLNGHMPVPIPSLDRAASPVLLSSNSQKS
# Procedure, shortened: as §1
Sequence,binding signal (FLI1),binding signal (ELK1),binding signal (GABPA),binding signal (ERG),binding signal (ELF1),binding signal (EHF),binding signal (SPI1),binding signal (SPIB),binding signal (ELK3)
GCGTCC,"1.26 fold enrichment (6-mer frequency, TF over GST control)","1.27 fold enrichment (6-mer frequency, TF over GST control)","1.27 fold enrichment (6-mer frequency, TF over GST control)","1.28 fold enrichment (6-mer frequency, TF over GST control)","1.26 fold enrichment (6-mer frequency, TF over GST control)","1.22 fold enrichment (6-mer frequency, TF over GST control)","1.23 fold enrichment (6-mer frequency, TF over GST control)","1.3 fold enrichment (6-mer frequency, TF over GST control)","1.29 fold enrichment (6-mer frequency, TF over GST control)"
TGAACC,"1.17 fold enrichment (6-mer frequency, TF over GST control)","1.25 fold enrichment (6-mer frequency, TF over GST control)","1.17 fold enrichment (6-mer frequency, TF over GST control)","1.1 fold enrichment (6-mer frequency, TF over GST control)","1.15 fold enrichment (6-mer frequency, TF over GST control)","1.16 fold enrichment (6-mer frequency, TF over GST control)","1.15 fold enrichment (6-mer frequency, TF over GST control)","1.15 fold enrichment (6-mer frequency, TF over GST control)","1.12 fold enrichment (6-mer frequency, TF over GST control)"
ACTGGC,"1.26 fold enrichment (6-mer frequency, TF over GST control)","1.12 fold enrichment (6-mer frequency, TF over GST control)","1.22 fold enrichment (6-mer frequency, TF over GST control)","1.11 fold enrichment (6-mer frequency, TF over GST control)","1.18 fold enrichment (6-mer frequency, TF over GST control)","1.1 fold enrichment (6-mer frequency, TF over GST control)","1.22 fold enrichment (6-mer frequency, TF over GST control)","1.15 fold enrichment (6-mer frequency, TF over GST control)","1.21 fold enrichment (6-mer frequency, TF over GST control)"
CAAATT,"1.15 fold enrichment (6-mer frequency, TF over GST control)","1.12 fold enrichment (6-mer frequency, TF over GST control)","1.2 fold enrichment (6-mer frequency, TF over GST control)","1.16 fold enrichment (6-mer frequency, TF over GST control)","1.14 fold enrichment (6-mer frequency, TF over GST control)","1.11 fold enrichment (6-mer frequency, TF over GST control)","1.15 fold enrichment (6-mer frequency, TF over GST control)","1.08 fold enrichment (6-mer frequency, TF over GST control)","1.14 fold enrichment (6-mer frequency, TF over GST control)"
ACCGGA,"2.87 fold enrichment (6-mer frequency, TF over GST control)","3.55 fold enrichment (6-mer frequency, TF over GST control)","2.66 fold enrichment (6-mer frequency, TF over GST control)","3.94 fold enrichment (6-mer frequency, TF over GST control)","2.87 fold enrichment (6-mer frequency, TF over GST control)","3.2 fold enrichment (6-mer frequency, TF over GST control)","3.17 fold enrichment (6-mer frequency, TF over GST control)","3.16 fold enrichment (6-mer frequency, TF over GST control)","3.55 fold enrichment (6-mer frequency, TF over GST control)"
TTCTAA,"1.28 fold enrichment (6-mer frequency, TF over GST control)","1.23 fold enrichment (6-mer frequency, TF over GST control)","1.2 fold enrichment (6-mer frequency, TF over GST control)","1.25 fold enrichment (6-mer frequency, TF over GST control)","1.23 fold enrichment (6-mer frequency, TF over GST control)","1.22 fold enrichment (6-mer frequency, TF over GST control)","1.14 fold enrichment (6-mer frequency, TF over GST control)","1.17 fold enrichment (6-mer frequency, TF over GST control)","1.08 fold enrichment (6-mer frequency, TF over GST control)"
TGCATC,"1.35 fold enrichment (6-mer frequency, TF over GST control)","1.42 fold enrichment (6-mer frequency, TF over GST control)","1.38 fold enrichment (6-mer frequency, TF over GST control)","1.43 fold enrichment (6-mer frequency, TF over GST control)","1.31 fold enrichment (6-mer frequency, TF over GST control)","1.33 fold enrichment (6-mer frequency, TF over GST control)","1.42 fold enrichment (6-mer frequency, TF over GST control)","1.35 fold enrichment (6-mer frequency, TF over GST control)","1.44 fold enrichment (6-mer frequency, TF over GST control)"
TTCTTG,"1.42 fold enrichment (6-mer frequency, TF over GST control)","1.46 fold enrichment (6-mer frequency, TF over GST control)","1.5 fold enrichment (6-mer frequency, TF over GST control)","1.38 fold enrichment (6-mer frequency, TF over GST control)","1.46 fold enrichment (6-mer frequency, TF over GST control)","1.56 fold enrichment (6-mer frequency, TF over GST control)","1.45 fold enrichment (6-mer frequency, TF over GST control)","1.39 fold enrichment (6-mer frequency, TF over GST control)","1.35 fold enrichment (6-mer frequency, TF over GST control)"
